Screen size: about 5,500 compounds; about 2,000 (36%) were called active. About 18% were inconclusive and are not listed. No stated cut-off is given here; in the data, active means normalized growth mostly below about 0.91 (no sharp cut-off); inconclusive means no clear call, values can overlap the other calls; inactive means mostly above about 0.92. Some of the results follow.
Experiment: chemical genetic growth profiling, strain panel (AID 1159580);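 further: tested at 20 µM; growth read once vehicle control cultures reached saturation at 30 °C; 1 = growth at the plate median or of vehicle wells; lower values mean less growth of the strain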
Conditions: growth OD
[1] = S. cerevisiae deletion strains, locus YAL013W, strain DEP1, hits give low values
[2] = S. cerevisiae deletion strains, locus YBR229C, strain ROT2, hits give low values
[3] = S. cerevisiae deletion strains, locus YCL061C, strain MRC1, hits give low values
[4] = S. cerevisiae deletion strains, locus YDL101C, strain DUN1, hits give low values
[5] = S. cerevisiae deletion strains, locus YDR150W, strain NUM1, hits give low values
[6] = S. cerevisiae deletion strains, locus YEL061C, strain CIN8, hits give low values
[7] = S. cerevisiae deletion strains, locus YGR078C, strain PAC10, hits give low values
[8] = S. cerevisiae deletion strains, locus YHR030C, strain SLT2, hits give low values
[9] = S. cerevisiae deletion strains, locus YHR087W, strain rtc3, hits give low values
[10] = S. cerevisiae deletion strains, locus YJL187C, strain SWE1, hits give low values
[11] = S. cerevisiae deletion strains, locus YJR043C, strain POL32, hits give low values
[12] = S. cerevisiae deletion strains, locus YJR075W, strain HOC1, hits give low values
[13] = S. cerevisiae deletion strains, locus YLR039C, strain RIC1, hits give low values
[14] = S. cerevisiae deletion strains, locus YLR058C, strain SHM2 (second series), hits give low values
[15] = S. cerevisiae deletion strains, locus YLR085C, strain ARP6, hits give low values
[16] = S. cerevisiae deletion strains, locus YLR262C, strain YPT6, hits give low values
[17] = S. cerevisiae deletion strains, locus YML094W, strain GIM5, hits give low values
[18] = S. cerevisiae deletion strains, locus YMR219W, strain ESC1, hits give low values
[19] = S. cerevisiae deletion strains, locus YMR263W, strain SAP30, hits give low values
[20] = S. cerevisiae deletion strains, locus YNL153C, strain GIM3, hits give low values
[21] = S. cerevisiae deletion strains, locus YNL298W, strain CLA4 (second series), hits give low values
[22] = S. cerevisiae deletion strains, locus YNL322C, strain KRE1, hits give low values
[23] = S. cerevisiae deletion strains, locus YNR030W, strain Alg12, hits give low values
[24] = S. cerevisiae deletion strains, locus YPL055C, strain LGE1, hits give low values
[25] = S. cerevisiae deletion strains, locus YPL241C, strain CIN2, hits give low values
[26] = S. cerevisiae deletion strains, locus YPR135W, strain CTF4, hits give low values
[27] = S. cerevisiae deletion strains, locus YDL134C, strain PPH21, hits give low values
[28] = S. cerevisiae deletion strains, locus YKL190W, strain CNB1, hits give low values

Measured: normalized growth

O=C(NNC(=S)Nc1cccc(Cl)c1)c1cccnc1
inactive: [1] 1 | [2] 1 | [3] 0.976 | [4] 0.978 | [5] 0.969 | [6] 1.01 | [7] 0.97 | [8] 0.939 | [9] 0.992 | [10] 0.985 | [11] 0.999 | [12] 0.982 | [13] 1.03 | [14] 0.997 | [15] 0.885 | [16] 1.02 | [17] 0.965 | [18] 0.999 | [19] 0.949 | [20] 0.979 | [21] 0.98 | [22] 0.994 | [23] 0.956 | S. cerevisiae deletion strains, locus YOL006C, strain TOP1, hits give low values 0.803 | [24] 0.868 | [25] 0.972 | [26] 0.893

O=C(CSCc1c(Cl)cccc1Cl)NNC(=S)NC1CC2C=CC1C2 (centres undefined)
inactive: [1] 0.99 | [2] 0.972 | [4] 0.94 | [5] 0.956 | [7] 0.97 | [8] 0.838 | [9] 1.06 | [10] 0.979 | [11] 0.971 | [12] 0.973 | [14] 1.01 | [15] 0.788 | [18] 1.01 | [19] 0.944 | [20] 0.955 | [22] 1.02 | [24] 0.867 | [26] 0.873
active: [27] 0.857 | [28] 0.762 | [13] 0.607 | [16] 0.59 | [17] 0.827 | S. cerevisiae deletion strains, locus YNL128W, strain TEP1, hits give low values 0.792 | [21] 0.658 | [23] 0.781 | [25] 0.696 | S. cerevisiae strains, strain wild type, hits give low values 0.746

O=C(NNC(=S)NC1CC2C=CC1C2)c1cccnc1 (centres undefined)
inactive: [1] 0.985 | [2] 0.992 | [3] 0.971 | [4] 0.979 | [27] 0.992 | [5] 0.971 | [6] 0.977 | [7] 0.982 | [8] 0.908 | [9] 1.07 | [10] 0.989 | [11] 0.977 | [12] 0.986 | [28] 0.997 | [13] 0.812 | [14] 0.985 | [15] 0.938 | [17] 0.962 | [18] 0.993 | [19] 0.984 | S. cerevisiae deletion strains, locus YMR307W, strain GAS1, hits give low values 1.22 | [20] 0.993 | [21] 0.958 | [22] 0.993 | [23] 0.979 | [24] 0.979 | [25] 0.964 | [26] 0.92
active: [16] 0.809
